Assay results as given in PubChem BioAssay (NCATS).
A number with no mark means an inactive call. Records with an inconclusive call do not appear. A call without a number means that no potency is given here. Active and inactive are the calls of the source. Unless noted, the call rests on the fitted dose curve; in most records, active means well fitted curve in the direction sought with a large enough effect; inconclusive means small, poorly fitted or top-dose-only effect, or another doubt; inactive means no such curve, though single readings can be large; an effect the other way counts as inactive or inconclusive. Where a SMILES comes first, the peptide text is derived from it.

What was measured:
Furin (Homo sapiens) = Furin (Homo sapiens) (UniProt P09958); experiment: Furin counterscreen qHTS for Zika virus inhibitors (AID 1347149);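 further: purified recombinant full-length human furin enzyme at 5 nM; fluorescence gain from furin cutting a BOC-RVRR-AMC peptide substrate over 15 min; top concentration of the series differs between compounds; nearly all actives have a fitted effect of over 70% in size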
Method in brief: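 Fluorogenic cleavage of BOC-RVRR-AMC (2 microM final, Km ~15 µM) was monitored (ex 340, em 450 nm) at 37C after 15 min RT preincubation of 5 nM furin with compounds in HEPES pH 7.0 buffer with CaCl2 and Triton X-100. Percent inhibition was fitted to a 4-parameter Hill curve.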

[1] = system: Zika virus NS2B-NS3 protease (unlinked); experiment: Optimization of GU AMC qHTS for Zika virus inhibitors: Unlinked NS2B-NS3 protease assay (AID 1347151); further: nearly all actives have a fitted effect of over 80% in size
Method in brief: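 Noncovalent NS2B hydrophilic domain–NS3 protease complex (25 nM final) in 10 mM Tris-HCl pH 8.0, 0.01% Tween 20; AMC substrate, room temperature 15 min (~20% conversion); fluorescence change normalized, 4-parameter Hill fit.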

[2] = system: Zika virus NS2B-NS3 protease; experiment: Primary screen GU AMC qHTS for Zika virus inhibitors (AID 1347154); further: nearly all actives have a fitted effect of over 70% in size
Method in brief: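 Unlinked Zika NS2B hydrophilic domain/NS3 protease domain noncovalent complex (25 nM final) in 10 mM Tris-HCl pH 8.0, 0.01% Tween 20, with AMC peptide substrate. Fluorescence (ex 340, em 450 nm) change over 15 min, room temperature; percent inhibition fitted to 4-parameter Hill equation.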

[3] = Vero cells viability qHTS for Zika virus inhibitors (AID 1347167)
Method in brief: (§1)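 Counter-screen for cytotoxicity of hits from NS2B-NS3 protease qHTS. Overnight-attached cells (2.5 x 10^5 cells/mL, DMEM/4% FBS) were dosed in titration, incubated 24 to 48 hours, then assayed by CellTiter Glo.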

[4] = Tertiary RLuc qRT-PCR qHTS assay for Zika virus inhibitors (AID 1347169); further: nearly all actives have a fitted effect of over 55% in size; further: potency means the concentration at half of the fitted maximal effect; on activity change, negative = inhibition: top concentration of the series differs between compounds
Method in brief: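 Vero cells (1,000/well) infected with recombinant ZIKV-RLuc (Cambodian) at MOI 1-2 after compound addition, 48-72 hrs at 37 degrees C. Live-cell Renilla luciferase substrate added; luminescence read after 1-1.5 hrs.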

[5] = Primary qHTS for small molecule stabilizers of the endoplasmic reticulum resident proteome: Secreted ER Calcium Modulated Protein (SERCaMP) assay (AID 1508630)
Method in brief: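 GLuc-SERCaMP-expressing SH-SY5Y cells, pretreated 16 h with compound, are challenged with thapsigargin to empty ER calcium stores; after 4 h, coelenterazine is added directly to the medium and luminescence is imaged.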

[6] = AP1 Signaling Pathway (AID 357; active means well fitted curve in either direction with a large enough effect, not every such curve was filed as active)
Method in brief: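 ME-180 cells with beta-lactamase reporter under AP-1 response element, stimulated with EC50 EGF; compounds tested in titration series, 5 h at 37 °C. CCF4 substrate added 2.5 h at room temperature; 460/530 nm emission ratio gave %activity and AC50.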

[7] = target: Cytochrome P450 1A2 (Homo sapiens) (UniProt P05177); experiment: p450-cyp1a2 (AID 410; calls by dose curve)
Method in brief: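 Human CYP1A2 (20nM) demethylated Luciferin-ME at its Km (100uM) in 100mM KPO4. After 10 min compound preincubation, NADPH regeneration ran the reaction 60 min at room temperature. Luciferin was read by luminescence, normalized to 57 uM furafylline.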

[8] = NFAT Signaling Pathway (AID 444; active means well fitted curve in either direction with a large enough effect, not every such curve was filed as active;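 further: carbachol stimulus at about its EC50 of 1 µM final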); details: Jurkat NFAT-bla M1, carbachol, beta-lactamase ratio, 5 h; at 38 µM (top of the series)
Method in brief: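 Jurkat cells carrying an NFAT-driven β-lactamase reporter and co-transfected muscarinic M1 receptor were treated with compound plus carbachol (1 uM final, an EC50 level) for 5 h at 37 °C. CCF4 loading followed for 1 h at RT; 460/530 nm ratio gave %activity.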

[9] = Stat Signaling Pathway (AID 446; active means well fitted curve in either direction with a large enough effect, not every such curve was filed as active;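 further: ME-180 cervical cancer cells given 40 pM IL-6 alongside compound; SIE-controlled beta-lactamase reporter measured as 460/530 nm FRET emission ratio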)
Method in brief: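 ME-180 SIE-bla cells; overnight plating; cpd + IL-6 40 pM, 5 h, 37 C; LiveBLAzer 2.5 h RT; 460/530 nm emission ratio. Normalized to 300 pM IL-6 and 125 nM JAK inhibitor controls.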

[10] = target: Glucocorticoid receptor (Homo sapiens) (UniProt P04150); experiment: GR-GFP Redistribution (AID 450;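 active means compounds whose dose series gives a full or clear partial fitted curve of increased nuclear translocation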; further: potency means the concentration at half of the fitted maximal effect); details: U2OS GR-GFP nuclear translocation, laser cytometry, 2 h
[11] = target: Glucocorticoid receptor (Homo sapiens) (UniProt P04150); experiment: GR-EFC Redistribution (AID 451; calls by dose curve; further: potency means the concentration at half of the fitted maximal effect); details: CHO-K1 GR-EFC translocation, beta-gal luminescence, 2 h
Method in brief: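 CHO-K1 cells stably expressing nuclear-localized β-gal enzyme acceptor and GR fused C-terminally to the enzyme donor fragment; ligand-driven nuclear translocation restores β-gal by complementation. Compounds titrated up to 46 uM final, 2 h at 37 °C; luminescence read.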

[12] = target: Mitogen-activated protein kinase 10 (Mus musculus) (UniProt Q61831); experiment: JNK3 AlphaScreen Assay (AID 530; active means well fitted curve in either direction with a large enough effect, not every such curve was filed as active;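 further: kinase came from lysate of stimulated human HepG2 cells; signal reports phosphorylation of biotinylated GST-cJun 1-79 at Ser73 with 10 µM ATP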)
Method in brief: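 JNK3 came from HepG2 lysates pre-activated with IL-1beta and TNF-alpha and phosphorylated biotinylated GST-cJun (1-79) at 10 uM ATP, pH 7.6, room temperature. Compounds were titrated. AlphaScreen signal used anti-phospho-cJun (Ser73) antibody.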

[13] = target: 3',5'-cyclic-AMP phosphodiesterase 4B (Homo sapiens) (UniProt Q07343); experiment: qHTS Assay for Inhibitors of PDE-IV (AID 607; active means well fitted activation curve with a large enough effect in the main read-out, with a control signal flat, not every such curve was filed as active)
Method in brief: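 ACTOne HEK293 cells carry a modified cAMP-gated CNG channel and express endogenous PDE4; plated 1000 cells/well, compounds up to 22.9 uM final. Membrane-potential dye fluorescence (ex 535/em 590) was read; parental cells received 10 uM forskolin + 100 uM RO 20-1724.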

[14] = target: Guanine nucleotide-binding protein G(i) subunit alpha-1 (Homo sapiens) (UniProt P63096); experiment: qHTS Assay for Inhibitors of RGS12 GoLoco Motif Activity (Green Fluorophore) (AID 879);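 further: negative values mean loss of peptide binding seen as reduced polarization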
Method in brief: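 Fluorescence polarization assay: 50 nM Gαi1 with 10 nM FITC-labeled RGS12 GoLoco peptide in 10 mM Tris pH 7.5, 150 mM NaCl, 0.1 mM GDP, 0.05% NP40, 10 min at room temperature with compound.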

[15] = target: Cytochrome P450 3A4 (Homo sapiens) (UniProt P08684); experiment: qHTS Assay for Activators of Cytochrome P450 3A4 (AID 885); further: nearly all actives have a fitted effect of over 65% in size
Method in brief: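 20nM CYP3A4 + 25uM Luciferin-PPXE (=KM), 200mM KPO4; cpd 10 min RT; NADPH regen, 60 min RT; stop w/ detection buffer, 20 min; luminescence. Normalized to 57 uM ketoconazole.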

[16] = target: Muscarinic acetylcholine receptor M1 (Rattus norvegicus) (UniProt P08482); experiment: qHTS Assay for Antagonists of Acetylcholine Muscarinic M1 Receptor: Kinetic Measurement of Intracellular Calcium Response (AID 943);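 further: Fluo-4 calcium signal as peak divided by basal fluorescence over 4 min; nearly all actives have a fitted effect of over 75% in size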
Method in brief: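 CHO cells stably expressing rat M1 were loaded with no-wash Fluo-4 dye for 1 h at 37C, pre-incubated 10 min with compound, then challenged with EC80 carbachol (100 nM final); kinetic calcium read 4 min, peak/basal ratio.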

[17] = target: Muscarinic acetylcholine receptor M1 (Rattus norvegicus) (UniProt P08482); experiment: qHTS Assay for Antagonists of Acetylcholine Muscarinic M1 Receptor: Measurement of IP-One Response (AID 944); further: nearly all actives have a fitted effect of over 75% in size
Method in brief: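 CHO cells expressing rat M1 receptor, recovered overnight, were pre-incubated 10 min with compound, then stimulated 30 min with carbachol at EC80 (200 nM) in LiCl-containing buffer, pH 7.4. IP1 accumulation was read by HTRF (620/665 nm).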

[18] = target: Pyruvate kinase (Leishmania mexicana) (UniProt Q27686); experiment: qHTS Validation Assay for Inhibitors of Leishmania Mexicana Pyruvate Kinase (AID 945)
Method in brief: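 qHTS eight-point titrations against 0.2 nM LmPYK (E451W) in imidazole buffer pH 7.2 with 0.5 mM PEP, 0.1 mM ADP; 1 h, room temperature. Readout: PKLight luminescence, normalized to neutral DMSO wells.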

[19] = target: Pyruvate kinase PKM (Homo sapiens) (UniProt P14618); experiment: qHTS Assay for Activators of Human Muscle Pyruvate Kinase (AID 954; active means well fitted curve in the direction sought with a large enough effect, not every such curve was filed as active)
Method in brief: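 Luminescence from a luciferase ATP-detection/stop reagent reported PKM2 activity. Reactions contained 0.1 nM purified human enzyme, 0.5 mM PEP, 0.1 mM ADP and 7 mM MgCl2 at pH 7.2, run 1 h at RT.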

[20] = target: Alpha-galactosidase (Coffea arabica) (UniProt Q42656); experiment: Counterscreen for Glucocerebrosidase Inhibitors: qHTS Assay for Coffee Bean alpha-Galactosidase at pH 4.5 (AID 957)
Method in brief: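 Green coffee bean enzyme (2 nM final) was incubated with compounds (0.7 nM to 77 uM) and 4-methylumbelliferyl alpha-D-galactopyranoside (80 uM final) in 50 mM citric acid, 0.005% Tween-20, pH 4.5, 20 min at room temperature; AC50 from Hill fits.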

[21] = target: Alpha-galactosidase A (Homo sapiens) (UniProt P06280); experiment: Counterscreen for Glucocerebrosidase Inhibitors: qHTS Assay for Human alpha-Galactosidase at pH 4.5 (AID 992)
Method in brief: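 Enzyme at 2 nM final was combined with compound (0.7 nM to 77 uM) and 80 uM 4-methylumbelliferyl alpha-D-galactopyranoside in 50 mM citric acid, 0.005% Tween-20, pH 4.5. After 20 min at room temperature, fluorescence was read (Ex 365/Em 440 nm); AC50 came from Hill fits.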

[22] = target: alpha-glucosidase (Oryza sativa, rice) (UniProt Q653V4); experiment: Counterscreen for Glucocerebrosidase Inhibitors: qHTS Assay for Rice alpha-Glucosidase at pH 5.0 (AID 997)
Method in brief: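 Rice alpha-glucosidase (4 nM final) with 400 uM 4-methylumbelliferyl-alpha-D-glucopyranoside in citrate buffer pH 5.0, 20 min at room temperature, stopped at pH 10; fluorescence 365/440 nm, compounds 0.7 nM–77 uM, AC50 from Hill fits.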

[23] = target: DNA dC->dU-editing enzyme APOBEC-3G (Homo sapiens) (UniProt Q9HC16); experiment: qHTS for inhibitors of Vif-A3G interactions: Validation (AID 588379)
Method in brief: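 HeLa cells stably expressing Vif and A3G-eYFP, 700 cells/well, incubated overnight at 37 deg C, then exposed to compound overnight at 37 deg C. Inhibition of Vif-mediated degradation read as increased yellow fluorescence (Ex 488/Em 500-530) by laser-scanning cytometry.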

[24] = system: Zika virus NS2B-NS3 protease (linked construct); experiment: Confirmatory screen NINDS AMC qHTS for Zika virus inhibitors (AID 1347152);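 further: AMC fluorescence gain from cleaved Bz-Nle-KRR-AMC substrate over 15 min; top concentration of the series differs between compounds; nearly all actives have a fitted effect of over 70% in size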
Method in brief: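 Linked NS2B-NS3 protease, 1 nM, in 10 mM Tris-HCl pH 8.0, 0.01% Tween 20; compounds preincubated 15 min at room temperature. Nle-KRR-AMC 10 microM (Km 18.3 µM); 15-min fluorescence change (340/450 nm) fitted to 4-parameter Hill.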

[25] = system: Zika virus NS2B-NS3 protease (unlinked complex); experiment: Confirmatory screen GU AMC qHTS for Zika virus inhibitors (AID 1347153); further: nearly all actives have a fitted effect of over 70% in size
Method in brief: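 Noncovalent NS2B hydrophilic domain/NS3 protease complex (25 nM) in 10 mM Tris-HCl pH 8.0, 0.01% Tween 20 was preincubated 15 min at room temperature with compounds. Then 10 µM AMC substrate (Km 18.3 µM) was added; fluorescence was read over 15 min and fitted to a 4-parameter Hill equation.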

[26] = Confirmatory screen NINDS Rhodamine qHTS for Zika virus inhibitors (AID 1347161);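 further: purified Zika NS2B-NS3 protease with linked NS2B cofactor domain and Rhodamine110 peptide substrate; nearly all actives have a fitted effect of over 60% in size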
Method in brief: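 Purified linked NS2B-NS3 protease (NS2B hydrophilic domain joined to NS3 protease by flexible linker), 25 nM in 10 mM Tris-HCl pH 8.0, 0.01% Tween 20. Compounds titrated, 15 min preincubation at room temperature; 1.5 microM Rhodamine110 substrate, FITC fluorescence change over 15 min.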

[27] = HepG2 cells viability qHTS for Zika virus inhibitors (AID 1347168)
Method in brief: as §1

Sequence of Glucocorticoid receptor (Homo sapiens) (P04150 whole entry, looked up, the tested form may be a part): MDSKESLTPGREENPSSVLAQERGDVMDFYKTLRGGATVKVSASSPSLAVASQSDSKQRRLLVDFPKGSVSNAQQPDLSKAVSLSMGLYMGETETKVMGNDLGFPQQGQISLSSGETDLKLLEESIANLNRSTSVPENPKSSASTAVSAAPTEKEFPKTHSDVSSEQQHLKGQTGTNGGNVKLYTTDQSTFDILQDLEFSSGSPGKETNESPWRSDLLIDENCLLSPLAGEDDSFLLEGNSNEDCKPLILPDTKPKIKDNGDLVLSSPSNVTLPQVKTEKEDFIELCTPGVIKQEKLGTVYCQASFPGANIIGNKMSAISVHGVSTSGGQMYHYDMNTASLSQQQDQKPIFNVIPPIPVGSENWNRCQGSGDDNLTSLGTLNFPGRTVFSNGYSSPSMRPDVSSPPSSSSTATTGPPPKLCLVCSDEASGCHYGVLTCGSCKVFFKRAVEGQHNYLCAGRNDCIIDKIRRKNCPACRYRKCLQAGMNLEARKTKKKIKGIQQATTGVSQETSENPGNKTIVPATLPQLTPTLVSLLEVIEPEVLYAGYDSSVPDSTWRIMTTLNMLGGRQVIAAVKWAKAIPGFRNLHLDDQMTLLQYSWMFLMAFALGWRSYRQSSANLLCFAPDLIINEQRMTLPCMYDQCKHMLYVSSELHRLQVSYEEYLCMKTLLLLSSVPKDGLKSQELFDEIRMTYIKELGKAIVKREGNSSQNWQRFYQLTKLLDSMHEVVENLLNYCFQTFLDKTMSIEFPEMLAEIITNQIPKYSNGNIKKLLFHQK
Sequence of Muscarinic acetylcholine receptor M1 (Rattus norvegicus) (P08482 whole entry, looked up): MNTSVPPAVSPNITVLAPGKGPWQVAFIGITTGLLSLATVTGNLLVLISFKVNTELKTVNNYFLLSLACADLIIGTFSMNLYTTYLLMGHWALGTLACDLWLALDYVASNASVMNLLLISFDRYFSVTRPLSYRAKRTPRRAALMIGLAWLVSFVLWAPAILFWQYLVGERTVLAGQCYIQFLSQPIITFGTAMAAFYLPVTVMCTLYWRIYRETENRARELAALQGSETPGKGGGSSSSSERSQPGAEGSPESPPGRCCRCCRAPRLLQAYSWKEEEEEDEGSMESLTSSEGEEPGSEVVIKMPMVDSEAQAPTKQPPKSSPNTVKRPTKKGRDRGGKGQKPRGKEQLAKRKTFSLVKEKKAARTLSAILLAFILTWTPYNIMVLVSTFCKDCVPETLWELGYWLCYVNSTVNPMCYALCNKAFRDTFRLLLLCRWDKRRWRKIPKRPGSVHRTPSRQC
Sequence of Furin (Homo sapiens) (P09958 whole entry, looked up): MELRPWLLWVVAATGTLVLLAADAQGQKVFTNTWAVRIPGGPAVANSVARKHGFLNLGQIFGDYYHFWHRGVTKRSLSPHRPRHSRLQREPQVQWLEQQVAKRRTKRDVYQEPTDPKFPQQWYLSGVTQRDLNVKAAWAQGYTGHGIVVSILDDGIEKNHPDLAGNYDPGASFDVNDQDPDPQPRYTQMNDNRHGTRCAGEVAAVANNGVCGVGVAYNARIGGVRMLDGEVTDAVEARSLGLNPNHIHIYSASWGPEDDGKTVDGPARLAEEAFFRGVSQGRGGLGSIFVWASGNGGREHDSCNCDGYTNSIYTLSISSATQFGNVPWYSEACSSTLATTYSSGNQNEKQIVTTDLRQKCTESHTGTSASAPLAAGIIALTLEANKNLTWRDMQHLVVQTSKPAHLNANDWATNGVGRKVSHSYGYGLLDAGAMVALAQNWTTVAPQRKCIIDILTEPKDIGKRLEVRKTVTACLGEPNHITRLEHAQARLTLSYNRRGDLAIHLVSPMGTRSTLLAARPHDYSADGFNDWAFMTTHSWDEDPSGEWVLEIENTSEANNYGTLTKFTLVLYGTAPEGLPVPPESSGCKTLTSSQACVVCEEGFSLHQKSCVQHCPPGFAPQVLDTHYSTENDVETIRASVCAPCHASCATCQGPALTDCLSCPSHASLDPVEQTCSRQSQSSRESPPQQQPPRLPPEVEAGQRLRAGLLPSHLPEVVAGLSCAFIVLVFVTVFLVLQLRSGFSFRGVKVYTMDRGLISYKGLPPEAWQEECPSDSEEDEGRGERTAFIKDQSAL
Sequence of 3',5'-cyclic-AMP phosphodiesterase 4B (Homo sapiens) (Q07343 whole entry, looked up): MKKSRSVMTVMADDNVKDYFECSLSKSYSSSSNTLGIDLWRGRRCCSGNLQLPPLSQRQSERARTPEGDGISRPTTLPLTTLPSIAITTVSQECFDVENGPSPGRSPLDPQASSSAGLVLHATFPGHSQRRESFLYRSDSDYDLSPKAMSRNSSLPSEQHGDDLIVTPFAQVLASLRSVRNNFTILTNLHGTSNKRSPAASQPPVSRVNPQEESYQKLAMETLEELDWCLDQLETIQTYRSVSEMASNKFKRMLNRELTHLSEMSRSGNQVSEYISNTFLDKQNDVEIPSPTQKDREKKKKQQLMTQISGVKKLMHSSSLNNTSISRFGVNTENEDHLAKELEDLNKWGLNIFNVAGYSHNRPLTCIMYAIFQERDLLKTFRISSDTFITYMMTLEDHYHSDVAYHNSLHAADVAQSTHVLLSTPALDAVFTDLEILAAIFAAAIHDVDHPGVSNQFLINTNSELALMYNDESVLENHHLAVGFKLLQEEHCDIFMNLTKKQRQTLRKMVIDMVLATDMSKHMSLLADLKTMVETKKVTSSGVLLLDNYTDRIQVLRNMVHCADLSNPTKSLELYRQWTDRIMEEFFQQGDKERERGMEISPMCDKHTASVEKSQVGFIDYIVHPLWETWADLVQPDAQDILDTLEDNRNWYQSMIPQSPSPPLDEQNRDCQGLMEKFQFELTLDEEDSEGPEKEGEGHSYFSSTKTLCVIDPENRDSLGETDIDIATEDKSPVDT
Sequence of Cytochrome P450 1A2 (Homo sapiens) (P05177 whole entry, looked up): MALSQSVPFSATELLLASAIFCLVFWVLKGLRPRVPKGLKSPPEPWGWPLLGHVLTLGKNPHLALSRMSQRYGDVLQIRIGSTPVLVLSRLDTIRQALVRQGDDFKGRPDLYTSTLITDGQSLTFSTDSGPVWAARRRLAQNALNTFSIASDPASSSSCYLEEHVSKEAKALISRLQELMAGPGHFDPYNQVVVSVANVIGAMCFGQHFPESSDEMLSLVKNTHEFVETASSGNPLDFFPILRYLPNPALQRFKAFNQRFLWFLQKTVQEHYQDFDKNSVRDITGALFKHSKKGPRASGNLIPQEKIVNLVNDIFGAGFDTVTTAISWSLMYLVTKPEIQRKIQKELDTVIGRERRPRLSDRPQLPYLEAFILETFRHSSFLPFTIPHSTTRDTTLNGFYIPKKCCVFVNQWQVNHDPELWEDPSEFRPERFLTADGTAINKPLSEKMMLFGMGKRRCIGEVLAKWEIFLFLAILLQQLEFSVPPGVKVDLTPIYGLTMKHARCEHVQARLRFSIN
Sequence of Guanine nucleotide-binding protein G(i) subunit alpha-1 (Homo sapiens) (P63096 whole entry, looked up): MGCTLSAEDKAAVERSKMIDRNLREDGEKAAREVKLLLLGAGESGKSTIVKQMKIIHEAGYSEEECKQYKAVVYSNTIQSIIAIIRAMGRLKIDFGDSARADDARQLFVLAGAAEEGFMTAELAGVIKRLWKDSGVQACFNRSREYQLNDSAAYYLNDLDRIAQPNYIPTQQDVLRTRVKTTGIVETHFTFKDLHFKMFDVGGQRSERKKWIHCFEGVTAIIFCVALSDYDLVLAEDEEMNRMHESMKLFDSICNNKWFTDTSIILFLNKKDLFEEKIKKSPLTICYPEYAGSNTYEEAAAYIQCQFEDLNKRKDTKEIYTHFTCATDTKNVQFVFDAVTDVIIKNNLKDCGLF
Sequence of Pyruvate kinase (Leishmania mexicana) (Q27686 2-499 E452W): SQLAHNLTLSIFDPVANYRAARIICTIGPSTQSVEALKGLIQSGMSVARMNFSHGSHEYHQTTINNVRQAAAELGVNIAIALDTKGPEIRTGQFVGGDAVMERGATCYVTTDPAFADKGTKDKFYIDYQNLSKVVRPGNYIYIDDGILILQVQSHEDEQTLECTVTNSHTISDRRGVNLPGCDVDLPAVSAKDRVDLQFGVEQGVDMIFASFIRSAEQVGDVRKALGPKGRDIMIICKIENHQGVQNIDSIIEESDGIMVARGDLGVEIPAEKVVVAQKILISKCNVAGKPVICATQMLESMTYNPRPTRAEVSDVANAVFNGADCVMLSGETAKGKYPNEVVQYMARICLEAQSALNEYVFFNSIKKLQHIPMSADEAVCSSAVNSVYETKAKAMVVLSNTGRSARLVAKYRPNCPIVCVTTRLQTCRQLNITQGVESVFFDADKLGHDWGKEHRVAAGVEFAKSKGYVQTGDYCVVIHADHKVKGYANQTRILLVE
Sequence of Alpha-galactosidase A (Homo sapiens) (P06280 whole entry, looked up): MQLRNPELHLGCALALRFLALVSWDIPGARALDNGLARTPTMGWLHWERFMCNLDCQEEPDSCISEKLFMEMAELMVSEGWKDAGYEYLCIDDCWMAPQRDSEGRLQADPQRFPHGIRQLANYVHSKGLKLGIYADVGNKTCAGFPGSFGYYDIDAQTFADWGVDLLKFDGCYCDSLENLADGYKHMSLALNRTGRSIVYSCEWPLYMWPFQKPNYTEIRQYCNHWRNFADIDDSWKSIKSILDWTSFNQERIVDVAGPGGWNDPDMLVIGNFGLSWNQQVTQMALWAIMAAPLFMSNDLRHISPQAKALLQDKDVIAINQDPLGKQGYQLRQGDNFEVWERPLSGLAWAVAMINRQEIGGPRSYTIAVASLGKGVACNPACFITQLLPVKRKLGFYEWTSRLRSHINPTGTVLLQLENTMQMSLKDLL
Sequence of Alpha-galactosidase (Coffea arabica) (Q42656 whole entry, looked up): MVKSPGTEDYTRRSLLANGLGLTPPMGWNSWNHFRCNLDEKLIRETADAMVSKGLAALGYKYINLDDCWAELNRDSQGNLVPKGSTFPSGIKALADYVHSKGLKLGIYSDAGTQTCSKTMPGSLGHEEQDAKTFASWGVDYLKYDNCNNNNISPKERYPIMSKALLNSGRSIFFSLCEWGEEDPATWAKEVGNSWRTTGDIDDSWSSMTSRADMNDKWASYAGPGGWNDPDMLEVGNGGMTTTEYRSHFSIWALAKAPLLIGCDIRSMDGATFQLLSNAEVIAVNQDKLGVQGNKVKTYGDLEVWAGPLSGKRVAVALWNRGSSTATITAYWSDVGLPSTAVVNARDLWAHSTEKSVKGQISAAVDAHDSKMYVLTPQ

C[C@@H]1O[C@@H](O[C@H]2C[C@@H](O)[C@]3(CO)C4C(CC[C@]3(O)C2)[C@@]2(O)CC[C@H](C3=CC(=O)OC3)[C@@]2(C)C[C@H]4O)[C@H](O)[C@H](O)[C@H]1O (stereo partly drawn)
Potency (Furin (Homo sapiens)): inactive | outcome [1]: inactive | Potency [2]: inactive | Potency [3]: inactive | Potency [4]: 0.234 µM (active) | Potency [5]: inactive

C[C@H](N)C(=O)N[C@@H](C)C(=O)N[C@@H](Cc1ccccc1)C(=O)CCl (HELM PEPTIDE1{A.A.F.[ClC[*:1]]}$$$$V2.0)
Potency [2]: inactive

CN(C(=O)Cc1ccc(Cl)c(Cl)c1)[C@@H](CN1CCCC1)c1cccc(OCC(=O)O)c1
outcome [6]: inactive | Potency [7]: inactive | activity change, negative = inhibition [8]: 9.54% | outcome [9]: inactive | Potency [10]: > 46 µM | Potency [11]: > 46 µM | outcome [12]: inactive | Potency [13]: inactive | outcome [14]: inactive | Potency [15]: inactive | Potency [16]: inactive | Potency [17]: inactive | outcome [18]: inactive | outcome [19]: inactive | outcome [20]: inactive | outcome [21]: inactive | outcome [22]: inactive | Potency [23]: inactive | Potency (Furin (Homo sapiens)): inactive | Potency [24]: inactive | Potency [25]: inactive | Potency [26]: inactive | Potency [3]: inactive | Potency [27]: inactive | Potency [4]: inactive | Potency [5]: inactive
